Compounds without any hit were thinned out: in the full panel of roughly 83,000, 20% have a hit.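 How to read the values: 0–100, growth inhibition (40 = 60% inhibited); 0, no net growth; -100 to 0, cell death (-40 = 40% of starting cells died; -100 = all dead).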 A number with no mark means an inactive call. Calls of active or inactive are those of the source. The calls were made as follows: active = growth percent below 10; inactive = the rest.

In the experiment the test system is SN12C renal. Kind of experiment: NCI-60 one-dose screen, 48 h (100 = growth as untreated, 0 = no growth, -100 = all killed). The conditions noted are these: 10 µM unless noted.
Regarding `CC(=O)Nc1ccc(C(=O)/C=C/c2ccc(N(C)C)cc2)cc1`, the growth was 98.2%.
Turning to `CC([C@H]1CC=C2C3CCC4=C[C@@H](N(C)C)CC[C@]4(C)C3CC[C@@]21C)N(C)C` (some centres undefined), the growth was 21.5%.
`CCCCCCCCCCCCCCCC[n+]1cccc(C#N)c1`: the growth was 96.9%.
For `CCOC1=C(Cl)C(=O)C(OCC)=C(Cl)C1=O`, the growth is 98.8%.
Consider `O=C1C(=O)c2ccccc2C(O)=C1CCCc1ccc(Oc2ccccc2)cc1`, for which the growth was 77.8%.
Regarding `CC[n+]1c(C)ccc2cc(C)ccc21`, the growth is 96.8%.
Consider `CC(=O)c1ccc2c(c1)c1ccccc1n2C`, for which the growth is 92.1%.
Next, `CCc1c(C)c2ccc(OCC(=O)N=Nc3c(O)[nH]c4ccccc34)c(C)c2oc1=O`: -43% (active).
Regarding `O=C(Nc1ccc(Cl)c(Cl)c1)O/N=C\c1c(Cl)ccc([N+](=O)[O-])c1Cl`, the growth is -52.4% (active).

For the origin of these results see PubChem BioAssay (NCI).
